The full data set covers some 7,900 targets. This sample favours those with a hit. About 0.6% of all pairs of compound and target were hits.
Compound: Cn1cc(-c2ccc3c(c2)CCN3C(=O)Cc2cccc(C(F)(F)F)c2)c2c(N)ncnc21
Assay: log2 fold change, soluble protein after heating vs DMSO (PISA); higher = thermal stabilisation; K562 cells, 10 uM, 30 min; active = over 0.2 and 3.5 SD of the protein, either way, in both replicates (recomputed)
In short: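 Soluble protein was defined as the supernatant after 21,000xg for 90 min. It came from K562 cells at 2×10^6 cells/mL given 10 μM compound for 30 min, heated in aliquots for 3 min across 48°C-58°C, pooled, and extracted in PBS with 0.5% NP-40 at 4°C, and was quantified by TMTpro 16plex LC-MS/MS with equalised channel sums. Thermal stability against control samples, from duplicates, is reported as log2 fold change.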

UniProt O60701, sequence (O60701 whole entry, looked up): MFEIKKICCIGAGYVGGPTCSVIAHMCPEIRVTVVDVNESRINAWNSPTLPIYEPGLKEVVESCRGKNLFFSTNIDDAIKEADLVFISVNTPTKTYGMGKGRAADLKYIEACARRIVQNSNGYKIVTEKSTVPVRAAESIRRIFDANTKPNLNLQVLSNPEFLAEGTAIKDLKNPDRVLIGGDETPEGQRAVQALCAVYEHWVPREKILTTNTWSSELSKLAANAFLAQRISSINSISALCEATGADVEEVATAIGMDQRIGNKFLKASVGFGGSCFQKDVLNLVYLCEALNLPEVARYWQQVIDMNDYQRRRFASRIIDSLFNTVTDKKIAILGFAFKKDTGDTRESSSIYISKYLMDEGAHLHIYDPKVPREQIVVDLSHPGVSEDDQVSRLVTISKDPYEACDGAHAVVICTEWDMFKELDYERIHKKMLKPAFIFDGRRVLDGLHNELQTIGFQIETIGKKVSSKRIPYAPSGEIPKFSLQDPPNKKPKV
UniProt Q93009, sequence (Q93009 whole entry, looked up): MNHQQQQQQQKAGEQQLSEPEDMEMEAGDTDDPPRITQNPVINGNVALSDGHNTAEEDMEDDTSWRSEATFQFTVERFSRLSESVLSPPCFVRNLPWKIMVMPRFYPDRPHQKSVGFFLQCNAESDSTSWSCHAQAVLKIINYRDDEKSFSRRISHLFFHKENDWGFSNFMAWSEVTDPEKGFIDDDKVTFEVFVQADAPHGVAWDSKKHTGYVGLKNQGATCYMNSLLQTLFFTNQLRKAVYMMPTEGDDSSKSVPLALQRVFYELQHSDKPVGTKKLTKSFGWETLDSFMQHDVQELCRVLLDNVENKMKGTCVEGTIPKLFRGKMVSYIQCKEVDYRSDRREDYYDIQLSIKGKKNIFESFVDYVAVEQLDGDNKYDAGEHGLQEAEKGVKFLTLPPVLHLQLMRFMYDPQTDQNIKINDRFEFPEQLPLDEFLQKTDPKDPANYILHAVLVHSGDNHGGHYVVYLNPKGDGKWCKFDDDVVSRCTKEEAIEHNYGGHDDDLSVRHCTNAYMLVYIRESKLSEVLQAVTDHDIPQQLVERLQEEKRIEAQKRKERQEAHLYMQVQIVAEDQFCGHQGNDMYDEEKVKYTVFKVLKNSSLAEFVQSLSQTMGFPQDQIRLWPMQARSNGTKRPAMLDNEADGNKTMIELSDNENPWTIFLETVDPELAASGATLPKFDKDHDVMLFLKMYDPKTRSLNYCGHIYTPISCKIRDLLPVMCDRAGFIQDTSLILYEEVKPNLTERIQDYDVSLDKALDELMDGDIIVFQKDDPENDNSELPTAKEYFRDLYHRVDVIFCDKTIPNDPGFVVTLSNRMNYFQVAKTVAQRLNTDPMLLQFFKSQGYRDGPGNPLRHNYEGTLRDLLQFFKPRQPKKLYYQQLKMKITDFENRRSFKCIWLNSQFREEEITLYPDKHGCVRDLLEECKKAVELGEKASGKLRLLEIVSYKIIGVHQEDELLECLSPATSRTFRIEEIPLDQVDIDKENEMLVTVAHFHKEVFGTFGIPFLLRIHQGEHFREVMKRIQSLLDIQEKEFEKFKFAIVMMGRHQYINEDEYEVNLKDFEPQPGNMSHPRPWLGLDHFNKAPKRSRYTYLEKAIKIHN
UniProt Q8N4H5, sequence (Q8N4H5 whole entry, looked up): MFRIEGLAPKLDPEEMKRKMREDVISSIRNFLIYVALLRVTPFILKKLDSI
UniProt Q9NV66, sequence (Q9NV66 whole entry, looked up): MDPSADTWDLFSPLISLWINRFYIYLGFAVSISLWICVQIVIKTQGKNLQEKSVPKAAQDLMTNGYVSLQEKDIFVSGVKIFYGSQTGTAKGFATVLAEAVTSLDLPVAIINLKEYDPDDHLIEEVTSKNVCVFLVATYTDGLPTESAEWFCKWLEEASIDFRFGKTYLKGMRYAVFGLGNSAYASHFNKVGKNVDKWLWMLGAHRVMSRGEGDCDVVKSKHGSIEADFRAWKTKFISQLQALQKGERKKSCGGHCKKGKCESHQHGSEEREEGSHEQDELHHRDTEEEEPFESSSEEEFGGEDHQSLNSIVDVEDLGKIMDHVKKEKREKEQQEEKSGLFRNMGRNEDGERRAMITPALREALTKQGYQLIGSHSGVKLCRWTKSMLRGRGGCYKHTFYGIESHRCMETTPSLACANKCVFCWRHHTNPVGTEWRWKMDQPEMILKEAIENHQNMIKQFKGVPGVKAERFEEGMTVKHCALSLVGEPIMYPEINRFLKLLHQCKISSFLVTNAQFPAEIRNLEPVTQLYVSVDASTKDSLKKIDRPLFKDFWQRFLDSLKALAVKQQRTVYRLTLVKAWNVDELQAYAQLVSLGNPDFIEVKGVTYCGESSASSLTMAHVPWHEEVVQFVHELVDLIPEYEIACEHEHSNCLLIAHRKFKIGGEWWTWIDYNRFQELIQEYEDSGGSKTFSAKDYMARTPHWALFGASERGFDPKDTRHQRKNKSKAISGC
UniProt A0PJW6, sequence (A0PJW6 whole entry, looked up): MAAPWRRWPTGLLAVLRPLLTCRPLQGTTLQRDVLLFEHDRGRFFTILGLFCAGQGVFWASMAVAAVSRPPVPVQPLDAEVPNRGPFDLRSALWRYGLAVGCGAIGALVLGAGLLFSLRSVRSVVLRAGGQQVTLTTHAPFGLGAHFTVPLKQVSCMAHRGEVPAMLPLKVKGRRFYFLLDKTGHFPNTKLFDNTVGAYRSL
UniProt Q9NQW7, sequence (Q9NQW7 whole entry, looked up): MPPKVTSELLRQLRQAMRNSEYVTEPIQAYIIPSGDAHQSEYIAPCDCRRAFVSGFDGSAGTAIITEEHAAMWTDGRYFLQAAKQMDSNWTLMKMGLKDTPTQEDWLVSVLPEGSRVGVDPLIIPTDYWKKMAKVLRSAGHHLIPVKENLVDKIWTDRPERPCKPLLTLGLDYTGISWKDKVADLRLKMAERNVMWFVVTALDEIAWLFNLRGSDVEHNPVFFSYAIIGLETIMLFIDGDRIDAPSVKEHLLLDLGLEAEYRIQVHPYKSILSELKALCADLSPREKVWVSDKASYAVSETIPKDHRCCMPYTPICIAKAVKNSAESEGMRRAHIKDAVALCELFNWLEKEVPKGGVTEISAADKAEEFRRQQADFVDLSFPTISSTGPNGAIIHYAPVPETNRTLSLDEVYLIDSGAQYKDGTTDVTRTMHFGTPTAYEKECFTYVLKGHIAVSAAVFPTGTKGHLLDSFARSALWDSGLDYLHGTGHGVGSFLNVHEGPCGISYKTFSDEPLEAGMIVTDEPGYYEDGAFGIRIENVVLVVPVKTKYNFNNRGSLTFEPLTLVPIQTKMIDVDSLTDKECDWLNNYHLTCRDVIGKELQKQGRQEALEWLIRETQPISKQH
UniProt O75554, sequence (O75554 whole entry, looked up): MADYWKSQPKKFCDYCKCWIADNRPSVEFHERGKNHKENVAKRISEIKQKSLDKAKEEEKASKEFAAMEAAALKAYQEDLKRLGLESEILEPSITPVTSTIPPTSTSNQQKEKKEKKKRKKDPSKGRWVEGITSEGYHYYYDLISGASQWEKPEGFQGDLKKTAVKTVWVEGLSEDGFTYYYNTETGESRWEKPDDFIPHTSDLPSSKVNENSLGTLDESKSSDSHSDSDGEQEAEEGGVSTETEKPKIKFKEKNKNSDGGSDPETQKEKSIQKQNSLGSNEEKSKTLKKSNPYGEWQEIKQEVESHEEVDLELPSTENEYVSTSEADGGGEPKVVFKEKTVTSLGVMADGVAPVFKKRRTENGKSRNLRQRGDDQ
UniProt P12956, sequence (P12956 whole entry, looked up): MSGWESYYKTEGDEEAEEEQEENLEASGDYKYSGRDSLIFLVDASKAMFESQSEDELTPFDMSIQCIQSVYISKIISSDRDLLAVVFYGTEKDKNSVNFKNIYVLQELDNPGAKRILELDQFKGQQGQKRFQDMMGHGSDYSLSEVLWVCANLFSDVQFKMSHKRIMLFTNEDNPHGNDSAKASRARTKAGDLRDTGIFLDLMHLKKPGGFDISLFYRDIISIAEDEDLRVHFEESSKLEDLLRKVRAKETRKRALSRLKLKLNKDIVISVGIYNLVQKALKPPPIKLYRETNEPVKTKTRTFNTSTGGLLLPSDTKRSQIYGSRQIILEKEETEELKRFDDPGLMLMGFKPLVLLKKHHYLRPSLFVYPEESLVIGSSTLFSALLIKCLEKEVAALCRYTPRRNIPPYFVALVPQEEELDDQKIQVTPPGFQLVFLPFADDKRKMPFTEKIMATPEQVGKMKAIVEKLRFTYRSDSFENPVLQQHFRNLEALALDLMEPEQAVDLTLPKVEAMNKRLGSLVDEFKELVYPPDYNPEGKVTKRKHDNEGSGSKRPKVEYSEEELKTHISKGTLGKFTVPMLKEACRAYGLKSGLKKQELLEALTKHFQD
UniProt P68366, sequence (P68366 whole entry, looked up): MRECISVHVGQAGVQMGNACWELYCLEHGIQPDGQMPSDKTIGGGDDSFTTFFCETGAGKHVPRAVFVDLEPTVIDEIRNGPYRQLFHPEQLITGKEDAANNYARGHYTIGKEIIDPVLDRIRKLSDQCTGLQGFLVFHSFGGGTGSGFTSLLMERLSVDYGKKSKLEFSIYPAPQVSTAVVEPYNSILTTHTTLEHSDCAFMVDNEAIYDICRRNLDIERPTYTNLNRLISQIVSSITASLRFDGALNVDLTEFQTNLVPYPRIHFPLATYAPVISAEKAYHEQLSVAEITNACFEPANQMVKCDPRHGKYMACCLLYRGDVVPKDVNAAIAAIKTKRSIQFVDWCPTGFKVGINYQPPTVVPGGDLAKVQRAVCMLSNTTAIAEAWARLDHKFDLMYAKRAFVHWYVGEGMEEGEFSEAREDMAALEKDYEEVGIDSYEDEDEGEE
UniProt Q9UL33, sequence (Q9UL33 whole entry, looked up): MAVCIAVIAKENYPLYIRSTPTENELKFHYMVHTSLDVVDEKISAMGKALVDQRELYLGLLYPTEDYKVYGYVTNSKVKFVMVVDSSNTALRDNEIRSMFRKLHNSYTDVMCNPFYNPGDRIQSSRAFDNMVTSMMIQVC

log2 fold change, inactive:
TRAPPC2L (UniProt Q9UL33) -0.041
UGDH (UniProt O60701) 0.151
WDR7 (UniProt Q9Y4E6) 0.085
TOMM5 isoform 2 (UniProt Q8N4H5) 0.062
USP7 (UniProt Q93009) 0.101
TYW1 (UniProt Q9NV66) -0.001
UBR2 (UniProt Q8IWV8) -0.023
TMEM161A (UniProt Q9NX61) -0.05
XPNPEP1 isoform 3 (UniProt Q9NQW7) 0.084
XRCC6 (UniProt P12956) -0.01
TNPO2 (UniProt O14787) -0.076
TRMT10C (UniProt Q7L0Y3) 0.046
UHRF1BP1L (UniProt A0JNW5) 0.036
TUBA4A (UniProt P68366) 0.047
USP3 (UniProt Q9Y6I4) 0.027
WBP4 (UniProt O75554) 0.037
VTA1 (UniProt Q9NP79) 0.035
UBE3D (UniProt Q7Z6J8) 0.003
VPS16 (UniProt Q9H269) -0.039
TXNRD1 (UniProt Q16881) 0.067
TMEM177 (UniProt Q53S58) -0.019
WDCP (UniProt Q9H6R7) -0.099
TMEM223 (UniProt A0PJW6) -0.025
